According to PubChem BioAssay AID1159506 (National Center for Advancing Translational Sciences (NCATS), 2015):
The full ranking holds about 59,000 sequences; the median of the read-out is about -0.00055, and the lowest 2% start at about -2. Shown is part of a subset that was picked to be rich in the lowest values.

Experiment: Identification of proteins required for the processing of the EWS-FLI1 nascent transcript;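 note: robust z of luciferase light less the median z of siRNAs with the same seed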
Conditions: TC32 Ewing sarcoma NR0B1-luc vs CMV-luc (EWS-FLI1 target promoter against control promoter), 48 h; screened at 20 nM (by protocol)
Summary of the method: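 TC32 Ewing sarcoma cells carrying NR0B1-promoter or CMV-promoter luciferase reporters were reverse-transfected with single siRNAs at 20 nM, three per gene genome-wide. Luminescence was read after 48 h and normalized to non-targeting controls.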

In order of falling seed-corrected z-score:
1. UCUGUGGAUACUGAUAUUC against NRG1  1.7
2. AUAGGUUCCUCUAUAUGUG against ZNF396  1.53
3. UCAUUGUUGAGGUGCGUGA against CDK5R1  1.16
4. AAAACACGUCGAAAUCUCC against RPL39  0.834
5. UGUCCAUCCGUCAUGAUGC against ANKRD60  0.777
6. AGAUUUAUAAUAAUCCCAC against C11orf72  0.747
7. UCUGGUACAUUCGAUAGCG against PTGFRN  0.714
8. AAAUGAACAGGUUUGGAAC against GRPR  0.695
9. UAUAAGUAAGCCUAGCUUG against C16orf54  0.684
10. UACAGAAUGGUUGUCUUGC against ARF4  0.573
11. AACGUAAUAAAAGUCUUGC against SERHL  0.571
12. UUAUUGACACGAAUACAUC against BTG3  0.565
13. UUCUGCACUCGAGUAAAGG against MAD2L1  0.536
14. AACCGAUUCAUGACCACCG against AQP5  0.51
15. UUUCAUAGUAAUCGUAGAC against LOC728715  0.493
16. UCGUCUAAAAUGACUAACG against SACS  0.485
17. UAGCUAUUACCUUACAUUG against HRG  0.409
18. UUUUGGACAGGACCGUUGG against SEC24A  0.282
19. AUGCUAGUCAAAAGAAUCG against FBXO40  0.266
20. UUUCGUAUUCUGAGGACCG against DLGAP5  0.243
21. UAGAGUGCUAAGGACAGGG against GFI1B  0.226
22. AACCGCUCCAUUUUUGCUC against POM121L12  0.212
23. AAACCUGCUAUAUCACUCC against ATAD1  0.174
24. UCAGAUUUCAGAUCUUUGA against ANXA11  0.136
25. UUCUUGUUGGAUAAUGCUG against RFX8  0.126
26. ACCUCUUCAACAUCUAACC against GEMIN4  0.118
27. UUACUAACAUCUUCUCGUC against PKN2  0.115
28. UUAGGGAAAGGUCCUCCUU against ELK1P1  0.104
29. UUUCUUCCCAUGAUCUUUC against RALBP1  0.057
30. UAUGUAACAGGAUCCUGCC against RFC1  0.0202
31. AACGGGAACACCGACAACA against OPRL1  -0.00815
32. UCAGGUACUCUAACACCGC against HIST1H2AC  -0.00982
33. UGACUUUACCUCAAAGUUG against PRPF19  -0.0138
34. AUCGCUCCCAUAGUUCACC against KRT20  -0.0454
35. ACAUGAUCCAUCCAAAUGC against CD163  -0.0516
36. UGUCAUAUACGCUCCAUAC against EYA4  -0.104
37. AUGGCUUCAACAAGCAUCU against HGH1  -0.109
38. AUACGAUAAGCAGAGGAGG against GLT8D1  -0.112
39. AAACCUAUUAGUGAGAACA against TRIML1  -0.116
40. UAUGGAAAAAUUAAUCUGU against RAC1  -0.118
41. UGUUUCUACCCUUUGCUCC against FAM174B  -0.127
42. UACGGGUGCAGUAGUGGUG against RGR  -0.158
43. AAAGUUCUCAGGGUAGUGG against TOP3B  -0.163
44. UUUUCCUUAAUUAACGGCA against DTYMK  -0.22
45. UAUGGGUUUGUUAAAAGGC against FUT6  -0.26
46. UUGGUGACUGUGCGCAUCC against TACR2  -0.41
47. UACAGUGCAGGAUCUUCUC against NBL1  -0.461
48. UUGAGAGUAGAGACUGAGC against MKL2  -0.474
49. UUGCCUUCCAAGUUCUUUC against TNP2  -0.491
50. UUGGGUGCGAUCUGCAGAC against LINC00304  -0.536
51. UUUGCAGCUAGUGAUGCGC against ABHD8  -0.567
52. UUGCAGAUCUUUUCGCACC against S100A9  -0.59
53. AAACGGAGUCGUAGGAUCC against BMP15  -0.603
54. UUCCUUGUUAGCACAGACC against GSR  -0.669
55. UAUAUAUCGCCCAUCUCUC against OARD1  -0.737
56. UCAUUGUCUUCUAUCAAUC against FYN  -0.739
57. UAAGGAUAUUUGCUAAGGC against HMGCLL1  -0.796
58. UCUAGGGUCACUGUGACGG against RGS9BP  -0.834
59. AUGGUGGUAAUUACGCUGC against SLCO5A1  -0.993
60. UUACUGGAGACCAAUCUUC against FDFT1  -1.01
61. UGACUUAUGAACAUCAAAG against KLHL31  -1.09
62. UAUGGGUCUACCGUCACAC against MIOS  -1.14
63. AUGUGGACAACCUUCUUUG against RPS10P9  -1.14
64. UUCGAUAGAGAACAAGUCG against FBXL4  -1.24
65. AAAGUACUCCGUAUUUCCC against SLC35D2  -1.42
66. CACGUGGCUAUUGUGGAAC against COX6A2  -1.45
67. UACUUGUUGAGUGUCUCAG against CXCR1  -1.52
68. UCAUCGUCUACUUCCAUUG against BPTF  -1.63
69. UUUGGUGCAAAAACCGUGU against WTIP  -2
70. UACCGGUCGAGGCUGAUCA against HRH2  -2.03
71. AAUUUAUUCCAAACUUGUC against ME3  -2.03
72. AAUCUUCGUAAGACUAUCC against C9orf50  -2.07
73. UACUGUCCCAAUGGUCAGC against EZH2  -2.1
74. AGUCGAAUAACAUAUAUCC against NBPF14  -2.13
75. UGUCUUCGCACUCUUAUCC against IFRD1  -2.25
76. AUCUAUCUGACCCAAAUCC against HNRNPH1  -2.26
77. UGCUGGUUCAACUCAUCGC against DLGAP3  -2.34
78. UUGAUUUCCACGUUGCAUC against SLC10A2  -2.5
79. UAGUUGUCCUUCAUAAUUC against CCDC67  -2.53
80. AAGCCUCACAGUACUGCGC against NSMCE3  -2.76
81. UUCGUAUUAAGAACUGCAG against PSMD1  -2.79
82. UGGAGGUUAUGAUCAUUCC against OR51B6  -2.91
83. UUCUUUAUCUCGAUGAUGC against FAM117B  -3.46
84. UUCAGUAGAAGUUUCAUCU against POLR2H  -3.55
85. AAUGAUCACACCUAAGCCC against USH2A  -3.89
